Measured values published in PubChem BioAssay AID645 (SRMLSC, 2007).
Hit rate of the full screen: of about 65,000 compounds, about 450 (0.69%) were called active.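 How the source made its calls: active means HER2 level under 5% of the carrier-only control; inconclusive means no clear call, values can overlap the other calls; inactive means the rest.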 What follows is part of a selection rich in actives, with near analogues and random picks from the rest.

Biological target: Receptor tyrosine-protein kinase erbB-2 (Homo sapiens) (UniProt P04626)
Sequence (P04626 whole entry, looked up): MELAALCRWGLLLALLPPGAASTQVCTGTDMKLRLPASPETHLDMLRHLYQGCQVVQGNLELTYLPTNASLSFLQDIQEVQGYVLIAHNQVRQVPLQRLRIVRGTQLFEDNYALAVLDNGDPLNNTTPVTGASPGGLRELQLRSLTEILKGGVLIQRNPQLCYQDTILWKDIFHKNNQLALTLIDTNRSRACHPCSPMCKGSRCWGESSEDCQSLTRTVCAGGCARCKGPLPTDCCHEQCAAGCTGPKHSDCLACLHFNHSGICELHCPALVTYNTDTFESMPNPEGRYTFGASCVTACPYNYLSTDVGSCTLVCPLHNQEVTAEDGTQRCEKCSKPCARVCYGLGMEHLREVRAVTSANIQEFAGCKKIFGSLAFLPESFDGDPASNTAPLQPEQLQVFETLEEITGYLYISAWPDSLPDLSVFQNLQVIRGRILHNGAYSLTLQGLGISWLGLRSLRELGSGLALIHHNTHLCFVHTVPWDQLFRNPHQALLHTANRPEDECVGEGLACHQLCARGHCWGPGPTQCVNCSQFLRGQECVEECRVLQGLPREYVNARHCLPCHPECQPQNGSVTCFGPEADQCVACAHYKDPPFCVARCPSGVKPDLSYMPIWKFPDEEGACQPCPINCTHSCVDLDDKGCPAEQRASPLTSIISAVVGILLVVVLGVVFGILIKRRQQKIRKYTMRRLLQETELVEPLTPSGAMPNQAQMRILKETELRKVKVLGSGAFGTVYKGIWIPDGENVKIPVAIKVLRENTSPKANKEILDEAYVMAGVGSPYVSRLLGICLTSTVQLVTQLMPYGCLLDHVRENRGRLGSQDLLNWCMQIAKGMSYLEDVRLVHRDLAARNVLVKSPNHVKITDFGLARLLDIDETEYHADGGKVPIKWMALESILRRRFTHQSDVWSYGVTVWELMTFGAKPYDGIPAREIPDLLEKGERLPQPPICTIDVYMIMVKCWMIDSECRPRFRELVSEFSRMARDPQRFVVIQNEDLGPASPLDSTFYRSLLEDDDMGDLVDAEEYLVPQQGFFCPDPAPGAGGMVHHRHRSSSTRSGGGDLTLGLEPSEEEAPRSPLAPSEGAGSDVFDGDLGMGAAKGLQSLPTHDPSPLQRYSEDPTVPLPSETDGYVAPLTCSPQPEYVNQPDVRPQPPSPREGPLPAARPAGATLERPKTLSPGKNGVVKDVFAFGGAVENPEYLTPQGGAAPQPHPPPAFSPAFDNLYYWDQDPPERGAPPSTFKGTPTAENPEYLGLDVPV
Assay: inhibitors of Her2 protein expression, primary screen, SKBR-3 cells, AlphaScreen, 66K library (AID 645);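 further: 100% = DMSO carrier and 0% = 500 nM PU-H71 HSP90 inhibitor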
Conditions: SKBR-3 HER2 protein level, 18-24 h, at 10 µM, stronger effect = lower value

Question: Which HER2 level % of control does the source give for `c1ccc2cc3[nH]c(CN4CCCCC4)nc3cc2c1` here?
Answer: 96.1% (inactive)

Question: With `COC(=O)c1ccc(NC(=O)C(C)N2C(=O)c3ccccc3C2=O)cc1` (configuration not stated) as the compound, how does the HER2 level % of control read?
Answer: -18.9% (active)

Question: For `CCCCc1nccn1CCn1ccnc1CCCC`, which HER2 level % of control is on record?
Answer: 106% (inactive)

Question: `S=C1SCN(CCN2CCOCC2)CN1Cc1ccccc1` was tested. Which HER2 level % of control did it give?
Answer: 3.88% (active)

Question: How did the HER2 level % of control turn out when `CCc1c(O)nc(SCC(=O)N2CCCCC2)n(-c2ccccc2C)c1=O` was run?
Answer: 114% (inactive)

Question: How did the HER2 level % of control turn out when `O=C(NC(=O)c1ccc(Cl)c(Cl)c1)OC1CCS(=O)(=O)C1` (configuration not stated) was run?
Answer: 106% (inactive)

Question: `C=C(C)COc1ccc(-c2n[nH]c(C)c2-c2ccccc2)c(O)c1` was tested. Which HER2 level % of control did it give?
Answer: 68.6% (inactive)

Question: For `Cc1nc2ccc(S(=O)(=O)NCC(=O)O)cc2s1`, which HER2 level % of control is on record?
Answer: 73.5% (inactive)

Question: With `Fc1ccc2nc(-c3ccccc3)nc(SCc3nnc(-c4ccccc4)o3)c2c1` as the compound, how does the HER2 level % of control read?
Answer: 67.9% (inactive)

Question: With `CC1CCc2c(sc3c2C2=NS(=O)(=O)CCN2C=N3)C1` (configuration not stated) as the compound, how does the HER2 level % of control read?
Answer: 111% (inactive)

Question: With `O=c1[nH]c(CSc2ncc(-c3ccc(F)cc3)n2Cc2ccco2)nc2ccccc12` as the compound, how does the HER2 level % of control read?
Answer: -21.8% (active)

Question: For `N#CCCn1cnc2ccccc21`, which HER2 level % of control is on record?
Answer: 106% (inactive)

Question: `Nc1cc(=O)nc(SCc2ccccc2)n1Cc1ccco1` was tested. Which HER2 level % of control did it give?
Answer: 77% (inactive)

Question: `COc1nc(OC)nc(N(C)CCO)n1` was tested. Which HER2 level % of control did it give?
Answer: 97.4% (inactive)

Question: How did the HER2 level % of control turn out when `COCCCNC(=O)CCc1nc2cccnc2n1Cc1ccc(OC)cc1` was run?
Answer: 96.5% (inactive)

Question: `Cc1nc2cc(S(=O)(=O)C(F)(F)F)ccc2s1` was tested. Which HER2 level % of control did it give?
Answer: -17.7% (active)

Question: With `Cn1c(=O)c2cn(-c3cccc4ccccc34)cc2n(C)c1=O` as the compound, how does the HER2 level % of control read?
Answer: 94.5% (inactive)

Question: How did the HER2 level % of control turn out when `CN(C)CCNC(=O)C(C(=O)c1ccccc1)n1ccccc1=O` (configuration not stated) was run?
Answer: 99.7% (inactive)

Question: For `COc1ccc(C2C(C#N)=C(N)Oc3n[nH]c(C)c32)cc1CN1CCN(c2ccc(F)cc2)CC1` (configuration not stated), which HER2 level % of control is on record?
Answer: 117% (inactive)

Question: For `COc1ccc(NC(C)=O)cc1NC(=O)CN1CCN(C2c3ccccc3-c3ccccc32)CC1`, which HER2 level % of control is on record?
Answer: 71.4% (inactive)

Question: How did the HER2 level % of control turn out when `c1cc(-n2cnnn2)ccc1NC1=NCCC1` was run?
Answer: 92.1% (inactive)

Question: Which HER2 level % of control does the source give for `OCCNCCCCOc1ccccc1F` here?
Answer: 116% (inactive)

Question: With `Cc1nc(C)c2c(c1C(F)(F)F)-c1ccccc1C2(F)F` as the compound, how does the HER2 level % of control read?
Answer: 78.7% (inactive)

Question: With `CCCCN(C)Cc1c(C)[nH]c2ccc(Cl)cc2c1=O` as the compound, how does the HER2 level % of control read?
Answer: 88% (inactive)

Question: `CCOC(=O)Cc1c(C)nc2c(C#N)c(C)nn2c1C` was tested. Which HER2 level % of control did it give?
Answer: 92.6% (inactive)

Question: `O=C(C1CCN(S(=O)(=O)c2cccs2)CC1)N1CCCCCC1` was tested. Which HER2 level % of control did it give?
Answer: 100% (inactive)

Question: Which HER2 level % of control does the source give for `CCCc1[nH]nc2c1C(c1ccc(OC)c(Cn3nc(C)c(Br)c3C)c1)C(C#N)=C(N)O2` (configuration not stated) here?
Answer: -20.4% (active)

Question: With `CCN(CC)S(=O)(=O)c1ccc(NC(=O)CN(c2cccc(F)c2)S(C)(=O)=O)cc1` as the compound, how does the HER2 level % of control read?
Answer: 152% (inactive)

Question: How did the HER2 level % of control turn out when `O=c1[nH]c(-c2ccccc2)c(-c2ccccc2)[nH]1` was run?
Answer: 88.4% (inactive)

Question: With `COc1cc(C2C(C(=O)c3ccc(C)o3)=C(O)C(=O)N2Cc2cccnc2)ccc1O` (configuration not stated) as the compound, how does the HER2 level % of control read?
Answer: 154% (inactive)

Question: With `COc1ccccc1N1CCN(C(=O)c2ccc(S(=O)(=O)N3CCCCC3)cc2)CC1` as the compound, how does the HER2 level % of control read?
Answer: 135% (inactive)

Question: Which HER2 level % of control does the source give for `CCn1ncc(Br)c1C(=O)Nc1cc(C)ccc1F` here?
Answer: 75.8% (inactive)

Question: With `O=C(CSc1nnc(Cn2cnc3ccccc32)o1)c1ccccc1` as the compound, how does the HER2 level % of control read?
Answer: 107% (inactive)

Question: Which HER2 level % of control does the source give for `OC(COc1ccc2ccccc2c1)CN1CCOCC1` (configuration not stated) here?
Answer: 113% (inactive)

Question: Which HER2 level % of control does the source give for `COc1ccccc1CNC(=O)CCn1c(=O)sc2ccccc21` here?
Answer: 92.5% (inactive)

Question: `CC(=O)Nc1ccc(NS(=O)(=O)c2cc(C)sc2C)cc1` was tested. Which HER2 level % of control did it give?
Answer: -22.3% (active)

Question: With `CC(=O)NC1=NC(=O)CS1` as the compound, how does the HER2 level % of control read?
Answer: 76.7% (inactive)

Question: With `Cc1cc(NC(=O)CCC(=O)N(c2cccc(F)c2)C(C(=O)NC2CCCC2)c2ccncc2)no1` (configuration not stated) as the compound, how does the HER2 level % of control read?
Answer: 97% (inactive)

Question: `O=C(Nc1cc(=O)[nH]c2ncnn12)c1ccccc1Cl` was tested. Which HER2 level % of control did it give?
Answer: 92% (inactive)

Question: Which HER2 level % of control does the source give for `CCOC(=O)c1c(NC(=O)CCC(=O)NCc2ccco2)sc2c1CCCC2` here?
Answer: 104% (inactive)

Question: `CCCN1C(=O)C(NS(=O)(=O)c2ccc(N)cc2)(C(F)(F)F)C(C(=O)OC)=C1C` (configuration not stated) was tested. Which HER2 level % of control did it give?
Answer: 126% (inactive)

Question: With `COC(=O)Nc1c(C)n(C)n(-c2ccccc2)c1=O` as the compound, how does the HER2 level % of control read?
Answer: 89.1% (inactive)

Question: With `CCC(c1nnnn1Cc1ccco1)N(Cc1cc2cc(OC)ccc2[nH]c1=O)C1CCCCC1` (configuration not stated) as the compound, how does the HER2 level % of control read?
Answer: 1.98% (active)

Question: For `Cc1cc(C(=O)Nc2c(C)n(C)n(-c3ccccc3)c2=O)cs1`, which HER2 level % of control is on record?
Answer: 91.6% (inactive)

Question: How did the HER2 level % of control turn out when `CC(C)Cc1nc(N2CCOCC2)c(C#N)c2c1CCC2` was run?
Answer: 106% (inactive)

Question: With `Cc1ccc(OCC(O)CN2CCN(CC(O)COc3ccc(C)cc3Cl)CC2)c(Cl)c1` (configuration not stated) as the compound, how does the HER2 level % of control read?
Answer: 65.4% (inactive)

Question: How did the HER2 level % of control turn out when `CCOC(=O)CNC(=O)CN1C(=O)CCSc2ccccc21` was run?
Answer: 106% (inactive)

Question: `CC(=O)c1c(C)n(-c2ccc(N(C)C)cc2)c2ccc(OCC(N)=O)cc12` was tested. Which HER2 level % of control did it give?
Answer: 64.8% (inactive)

Question: `CC1(C)CC(=O)NC=C(c2ccccc2)C1` was tested. Which HER2 level % of control did it give?
Answer: -32.3% (active)

Question: With `CCCC(C)n1[nH]c(=O)c2c(C)cc(C)nc21` (configuration not stated) as the compound, how does the HER2 level % of control read?
Answer: 90.1% (inactive)

Question: With `COc1ccccc1CNC(=O)Cn1cc2c(n1)CCCC2` as the compound, how does the HER2 level % of control read?
Answer: 95.6% (inactive)

Question: How did the HER2 level % of control turn out when `COCC(C)N=CC1=C(O)CC(C)(C)CC1=O` (configuration not stated) was run?
Answer: 118% (inactive)

Question: Which HER2 level % of control does the source give for `O=C(O)C1C2C=CC(C2)C1C(=O)N1CCN(CCO)CC1` (configuration not stated) here?
Answer: 56.8% (inactive)

Question: How did the HER2 level % of control turn out when `Cc1ccc(N2CCN(S(=O)(=O)N(C)C)CC2)cc1Cl` was run?
Answer: 105% (inactive)

Question: `CCC(=O)c1cc2c(cc1NC(=O)c1cccs1)OCCO2` was tested. Which HER2 level % of control did it give?
Answer: 102% (inactive)

Question: For `N#CC(C(N)=O)=C1CCC2(CC1)OCCCCO2`, which HER2 level % of control is on record?
Answer: 93.5% (inactive)

Question: For `Cc1nc2nc3c(cn2n1)C(=O)CC(c1ccccc1)C3` (configuration not stated), which HER2 level % of control is on record?
Answer: 122% (inactive)

Question: Which HER2 level % of control does the source give for `CCOC(=O)c1c(C)n(C)c2ccc(OC)c(NC(=O)CN3CCC4(CC3)OCCO4)c12` here?
Answer: 34.4% (inactive)

Question: `CCC(=O)NC(=Nc1nc2ccccc2s1)NC(=O)CC` was tested. Which HER2 level % of control did it give?
Answer: 76% (inactive)

Question: `C=CCn1c(N)c(S(=O)(=O)c2cccs2)c2nc3ccccc3nc21` was tested. Which HER2 level % of control did it give?
Answer: 86.9% (inactive)

Question: `COc1ccc(-c2cc3n(n2)CCc2nc4ccccc4n2-3)cc1` was tested. Which HER2 level % of control did it give?
Answer: 74.2% (inactive)

Question: How did the HER2 level % of control turn out when `CCC(=NC1CC(C)(C)NC(C)(C)C1)C1=C(O)CC(C)(C)CC1=O` was run?
Answer: 76% (inactive)
